Our source for the Potency and outcome values is PubChem BioAssay (Tox21).

Inconclusive results are not listed. A structure can be active in one record and inactive in another. Calls of active or inactive are those of the source. Unless noted, calls follow the shape of the dose curve; as a rule, active = well fitted curve in the direction sought with a large enough effect in the repeat runs; inconclusive = weak or mixed curves; inactive = no such curve, though single readings can be large; an effect the other way counts as inactive or inconclusive.

A short description of experiment [1]: qHTS assay to identify small molecule HDAC inhibitors (AID 1259364). Also: nearly all actives have a fitted effect of over 45% in size. Also: potency is read from the fitted curve at half-maximal effect. The method, boiled down:
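Endogenous HDAC class I/II activity was measured in wild-type HCT-116 cells by HDAC-Glo luminescence after 2 h compound treatment.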

The nature of experiment [2]: qHTS assay to identify small molecule HDAC inhibitors - cell viability counter screen (AID 1259365). Also: series mostly up to about 92 µM; nearly all actives have a fitted effect of over 50% in size. The method, boiled down:
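Following a 2hr exposure of overnight-plated wild-type HCT-116 cells to DMSO-delivered compounds, CellTiter-Glo was added and luminescence recorded after 30min at room temperature.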
On the technique in general: In qHTS, concentration-response curves come from the screen itself.

Experiment [3] can be described thus: qHTS assay to identify small molecule agonists of the sonic hedgehog signaling (Shh) pathway - cell viability counter screen (AID 1259366). Also: nearly all actives have a fitted effect of over 50% in size. The method, boiled down: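 After a 4hr attachment at 37C, NIH/3T3 cells bearing an integrated Gli1-driven luciferase reporter were dosed with compounds. Treatment lasted 24hr, with the final hour including CellTiter-Fluor for a fluorescence viability measurement.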

Experiment [4] can be described thus: qHTS assay to identify small molecule antagonists of the sonic hedgehog signaling (Shh) pathway - cell viability counter screen (AID 1259367). Also: nearly all actives have a fitted effect of over 55% in size. The method, boiled down:
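Seed 3T3 Gli1-Luc cells at 2,000 per well; incubate 4 hr; add compound in DMSO, then conditioned medium; incubate at 37C with 5% CO2; add CellTiter-Fluor after 23 hr; read fluorescence 1 hr later.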

Experiment [5] can be described thus: qHTS assay to identify small molecule agonists of the sonic hedgehog signaling (Shh) pathway (AID 1259368; calls by dose curve;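 also: NIH/3T3-derived 3T3Gli1-Luc cells carrying a stable Gli1-driven firefly luciferase reporter; series mostly up to about 92 µM; nearly all actives have a fitted effect of over 15% in size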). The method, boiled down: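 Luminescent signal was taken as a measure of Gli1-controlled luciferase expression in stably transfected NIH/3T3-derived cells that had been treated for 24 hr with compounds delivered in DMSO.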
Experiment [6] in a line: qHTS assay to identify small molecule antagonists of the sonic hedgehog signaling (Shh) pathway (AID 1259369; calls by dose curve; also: nearly all actives have a fitted effect of over 45% in size; also: potency is read from the fitted curve at half-maximal effect). The method, boiled down: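 Screening used 3T3Gli1-Luc cells at 2,000 per well, compounds delivered in DMSO, and conditioned medium as agonist stimulus; plates incubated 24hr at 37 C and 5% CO2 before a 30min luciferase step.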
Experiment [7] is described as follows: qHTS assay to identify small molecule agonists of the androgen receptor (AR) signaling pathway in the presence of an antagonist - cell viability counter screen (AID 1259379).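 Also: MDA-kb2 human breast cancer cells carrying an MMTV luciferase reporter; series mostly up to about 92 µM; nearly all actives have a fitted effect of over 25% in size.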 The method, boiled down: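 In MDA-kb2 cells (human breast carcinoma, MMTV-luciferase), compounds at 15 concentrations plus 3.0uM nilutamide; 16 hr, 37C, 0% CO2; CellTiter-Fluor fluorescence read for viability.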

Experiment [8] can be described thus: qHTS assay to identify small molecule agonists of the estrogen receptor beta (ER-beta) signaling pathway - cell viability counter screen (AID 1259380). Also: nearly all actives have a fitted effect of over 30% in size. The method, boiled down: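 Viability of ER-beta-UAS-bla HEK293T cells was determined by CellTiter-Glo luminescence following 16 hr treatment with test compounds at 37C.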
Experiment [9] can be described thus: qHTS assay to identify small molecule antagonists of the estrogen receptor beta (ER-beta) signaling pathway - cell viability counter screen (AID 1259382). Also: series mostly up to about 92 µM; nearly all actives have a fitted effect of over 55% in size. The method, boiled down:
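Tox21 10K library tested in qHTS format on ER-beta-bla HEK293T cells stimulated with 1nM E2; 16 hr treatment at 37C. Same-well CellTiter-Glo luminescence served as the cell viability measure.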

Experiment [10] can be described thus: qHTS assay to identify small molecule agonists or antagonists of the thyroid stimulating hormone receptor (TSHR) signaling pathway - wild type cell line counter screen (AID 1259384; calls by dose curve). The method, boiled down: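 Wild-type Hek293 cells, 800/well, 18 h at 37C, then compound with Ro20-1724 for 30 min RT. cAMP by HTRF (cAMP-d2/anti-cAMP cryptate), 1 h RT, fluorescence read. 15 concentrations, triplicates.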

Experiment [11] deals with Thyrotropin receptor (Homo sapiens) (UniProt P16473). In words: qHTS assay to identify small molecule antagonists of the thyroid stimulating hormone receptor (TSHR) signaling pathway (AID 1259385; calls by dose curve; also: nearly all actives have a fitted effect of over 20% in size; also: potency is read from the fitted curve at half-maximal effect). The method, boiled down:
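TSHR-HEK293 cells (800/well) plated 18 h, then compounds with Ro20-1724 and TSH at 1.5 ng/mL final, 30 min at room temperature. cAMP quantified by HTRF (cAMP-d2/anti-cAMP-cryptate, 1 h); 15 concentrations in triplicate.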

The nature of experiment [12]: qHTS assay to identify small molecule agonists of the estrogen receptor alpha (ER-alpha) signaling pathway in the presence of an antagonist - cell viability counter screen (AID 1259386).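 Also: series mostly up to about 92 µM; cells exposed to compounds for 22 h at 37 °C before the viability read; nearly all actives have a fitted effect of over 30% in size.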 The method, boiled down:
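Fluorescent CellTiter-Fluor viability signal from VM7Luc4E2 cells, with the reagent added during the final hour of a 22hr compound exposure at 37C in the presence of 10.0nM ICI-182,780.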

Experiment [13] deals with Progesterone receptor (Homo sapiens) (UniProt P06401). In words: qHTS assay to identify small molecule agonists of the progesterone receptor (PR) signaling pathway (AID 1346784; calls by dose curve; also: nearly all actives have a fitted effect of over 30% in size). The method, boiled down: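 Using charcoal-stripped serum (2%) to limit endogenous steroids, PR-UAS-bla HEK 293T cells received compounds for 16 hr at 37C after 6 hr plating; beta-lactamase FRET fluorescence was recorded following 2 hr substrate loading at room temperature.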
Sequence of Progesterone receptor (Homo sapiens) (P06401 whole entry, looked up): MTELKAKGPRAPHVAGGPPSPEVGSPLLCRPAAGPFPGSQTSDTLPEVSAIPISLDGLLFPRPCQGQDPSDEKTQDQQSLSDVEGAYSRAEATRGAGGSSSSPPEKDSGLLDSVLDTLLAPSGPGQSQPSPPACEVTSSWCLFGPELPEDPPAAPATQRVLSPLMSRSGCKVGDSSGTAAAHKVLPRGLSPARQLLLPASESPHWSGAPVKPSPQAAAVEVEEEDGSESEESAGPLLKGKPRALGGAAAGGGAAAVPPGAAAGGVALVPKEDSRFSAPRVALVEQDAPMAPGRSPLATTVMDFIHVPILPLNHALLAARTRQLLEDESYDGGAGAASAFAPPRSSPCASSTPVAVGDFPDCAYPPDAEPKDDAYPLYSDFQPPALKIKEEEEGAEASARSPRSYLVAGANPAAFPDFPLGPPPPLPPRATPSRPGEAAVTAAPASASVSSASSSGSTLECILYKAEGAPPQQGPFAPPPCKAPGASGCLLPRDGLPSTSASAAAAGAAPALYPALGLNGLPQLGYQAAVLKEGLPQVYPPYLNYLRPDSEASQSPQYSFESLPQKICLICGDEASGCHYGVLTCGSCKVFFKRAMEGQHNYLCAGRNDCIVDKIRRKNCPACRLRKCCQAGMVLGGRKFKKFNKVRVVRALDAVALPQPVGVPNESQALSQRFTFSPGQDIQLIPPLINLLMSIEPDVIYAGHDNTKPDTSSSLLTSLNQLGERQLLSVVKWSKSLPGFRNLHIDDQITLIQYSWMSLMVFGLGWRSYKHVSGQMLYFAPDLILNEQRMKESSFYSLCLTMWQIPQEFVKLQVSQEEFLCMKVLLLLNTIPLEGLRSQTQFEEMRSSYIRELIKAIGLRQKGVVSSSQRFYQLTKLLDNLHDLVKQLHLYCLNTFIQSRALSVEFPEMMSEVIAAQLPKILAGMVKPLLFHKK

For experiment [14] the target is unchanged. In words: qHTS assay to identify small molecule antagonists of the progesterone receptor (PR) signaling pathway (AID 1346795; active = well fitted inhibition curve with a large enough effect in the signal ratio in the repeat runs, not every such curve was filed as active; the % refers to the signal ratio; also: potency is read from the fitted curve at half-maximal effect). The method, boiled down:
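Inhibition of R5020-induced (1 nM final) beta-lactamase reporter signal in PR-UAS-bla HEK293T cells was scored by FRET fluorescence after overnight (16 hr) compound treatment.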

Experiment [15] is described as follows: qHTS assay to identify small molecule phospholipidosis (PLD) inducers (AID 1259344; active = well fitted curve in the direction sought with a large enough effect; an effect the other way counts as inactive or inconclusive). The method, boiled down: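 Quantitative HTS in HepG2: compound plus LipidTOX Red dye for 24 h, paraformaldehyde fixation with Hoechst 33342, widefield high-content imaging; amiodarone as positive and DMSO as negative control.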
For experiment [16], the target named is Estrogen receptor beta (Homo sapiens) (UniProt Q92731). In words: qHTS assay to identify small molecule antagonists of the estrogen receptor beta (ER-beta) signaling pathway (AID 1259378; active = well fitted inhibition curve with a large enough effect in the signal ratio in the repeat runs, not every such curve was filed as active; the % refers to the signal ratio). The method, boiled down: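 ER-beta-UAS-bla HEK293T cells in 2% charcoal-stripped FBS medium treated with compound plus 1nM final 17-beta-estradiol for 16 hr at 37C. Beta-lactamase reporter read by FRET substrate fluorescence after 2 hours at room temperature.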
Sequence of Estrogen receptor beta (Homo sapiens) (Q92731 whole entry, looked up): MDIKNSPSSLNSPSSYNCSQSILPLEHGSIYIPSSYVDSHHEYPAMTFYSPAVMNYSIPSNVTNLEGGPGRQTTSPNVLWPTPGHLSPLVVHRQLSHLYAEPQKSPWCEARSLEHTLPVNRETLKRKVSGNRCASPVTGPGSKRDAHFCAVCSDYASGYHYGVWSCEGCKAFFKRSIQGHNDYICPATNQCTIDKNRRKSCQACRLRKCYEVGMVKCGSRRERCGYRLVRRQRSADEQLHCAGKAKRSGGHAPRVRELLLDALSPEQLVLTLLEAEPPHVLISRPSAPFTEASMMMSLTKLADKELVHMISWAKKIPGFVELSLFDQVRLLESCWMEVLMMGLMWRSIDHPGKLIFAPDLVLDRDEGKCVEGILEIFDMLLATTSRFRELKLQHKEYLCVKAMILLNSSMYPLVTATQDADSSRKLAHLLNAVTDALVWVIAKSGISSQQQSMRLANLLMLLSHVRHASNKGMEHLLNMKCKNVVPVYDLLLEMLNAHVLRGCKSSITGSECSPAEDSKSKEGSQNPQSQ

The target is the same in experiment [17]. In words: qHTS assay to identify small molecule agonists of the estrogen receptor beta (ER-beta) signaling pathway (AID 1259377; active = well fitted activation curve with a large enough effect in the signal ratio in the repeat runs, not every such curve was filed as active; the % refers to the signal ratio). The method, boiled down:
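In HEK293T cells bearing a UAS-beta-lactamase reporter under ER-beta control, DMSO-delivered compounds were incubated for 16 hr at 37C. Activity was detected as fluorescence 2 hours after LiveBLAzer B/G FRET substrate addition.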

Experiment [18] concerns the target Estrogen receptor (Homo sapiens) (UniProt P03372). The experiment in a line: qHTS assay to identify small molecule agonists of the estrogen receptor alpha (ER-alpha) signaling pathway in the presence of an antagonist (AID 1259383; calls by dose curve; also: top concentration of the series differs between compounds; nearly all actives have a fitted effect of over 15% in size). The method, boiled down: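 In VM7Luc4E2 cells, 4,000 per well, compounds at 15 concentrations were co-incubated 22hr at 37C with 10.0nM final ICI-182,780. Luminescence from the stably transfected 4×ERE-luciferase reporter was recorded 30min after ONE-Glo addition.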

Sequence of Thyrotropin receptor (Homo sapiens) (P16473 whole entry, looked up): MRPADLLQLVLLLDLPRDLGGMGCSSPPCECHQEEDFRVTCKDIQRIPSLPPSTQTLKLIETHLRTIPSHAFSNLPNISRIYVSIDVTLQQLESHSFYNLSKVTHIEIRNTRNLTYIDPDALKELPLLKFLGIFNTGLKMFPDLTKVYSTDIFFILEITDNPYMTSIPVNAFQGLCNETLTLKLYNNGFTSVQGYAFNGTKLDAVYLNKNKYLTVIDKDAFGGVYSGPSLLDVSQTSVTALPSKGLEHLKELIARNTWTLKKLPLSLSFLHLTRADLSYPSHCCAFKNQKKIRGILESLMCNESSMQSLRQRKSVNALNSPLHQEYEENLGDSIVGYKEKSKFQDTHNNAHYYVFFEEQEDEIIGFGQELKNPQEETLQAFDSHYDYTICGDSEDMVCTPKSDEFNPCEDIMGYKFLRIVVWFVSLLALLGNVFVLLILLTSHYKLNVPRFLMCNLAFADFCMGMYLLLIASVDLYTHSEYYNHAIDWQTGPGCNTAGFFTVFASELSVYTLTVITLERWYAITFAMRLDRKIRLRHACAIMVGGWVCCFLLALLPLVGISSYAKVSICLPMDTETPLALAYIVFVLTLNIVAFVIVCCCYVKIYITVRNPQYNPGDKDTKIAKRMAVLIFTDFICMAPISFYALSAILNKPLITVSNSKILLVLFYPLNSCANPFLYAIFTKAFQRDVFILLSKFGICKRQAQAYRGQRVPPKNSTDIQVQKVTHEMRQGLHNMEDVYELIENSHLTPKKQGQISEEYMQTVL
Sequence of Estrogen receptor (Homo sapiens) (P03372 whole entry, looked up): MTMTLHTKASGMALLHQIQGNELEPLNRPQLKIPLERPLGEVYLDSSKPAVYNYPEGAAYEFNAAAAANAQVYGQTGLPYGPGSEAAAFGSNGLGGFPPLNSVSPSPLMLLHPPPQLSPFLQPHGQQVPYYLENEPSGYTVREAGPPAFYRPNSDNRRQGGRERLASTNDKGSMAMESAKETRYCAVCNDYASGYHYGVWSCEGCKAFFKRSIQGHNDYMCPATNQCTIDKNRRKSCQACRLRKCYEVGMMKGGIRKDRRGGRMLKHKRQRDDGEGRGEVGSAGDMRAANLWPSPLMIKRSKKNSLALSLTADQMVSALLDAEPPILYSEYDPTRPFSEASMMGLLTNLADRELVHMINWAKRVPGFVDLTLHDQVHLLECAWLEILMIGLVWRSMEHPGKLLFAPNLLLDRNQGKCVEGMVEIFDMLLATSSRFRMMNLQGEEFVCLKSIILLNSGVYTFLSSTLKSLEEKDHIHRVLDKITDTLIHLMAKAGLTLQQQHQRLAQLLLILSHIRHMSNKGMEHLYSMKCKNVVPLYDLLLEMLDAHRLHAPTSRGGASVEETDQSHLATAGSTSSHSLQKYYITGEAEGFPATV

As for `C=CCO`, in experiment [1], the Potency was 28.5 µM (active) and inactive. Further, the outcome in experiment [2], in experiment [5], in [7], in [10], in experiment [12] and in experiment [13] was inactive. The Potency entry in [3], in experiment [4], in [6], in [8], in [9] and in [11] was “inactive” each time. In experiment [14], the Potency entry was “inactive”.

Regarding `CC(NC(C)(C)C)C(=O)c1cccc(Cl)c1` (stereo not drawn), the compound was classed as inactive in [15], in [2], in experiment [5], in experiment [16], in experiment [7] and in experiment [12]. For the same compound, in experiment [13], the result was inactive. The Potency entry in [1], in [3], in experiment [4], in experiment [6], in experiment [9] and in experiment [14] was “inactive” throughout.

Turning to `O=S(=O)(c1ccc(Cl)cc1)c1cc(Cl)c(Cl)cc1Cl`, the Potency result in [1], in experiment [3], in experiment [4], in [17], in [8] and in experiment [9] was “inactive” throughout. Also, the Potency entry in experiment [18] was “inactive”. Besides, the outcome in [2], in [5], in experiment [16], in [7], in experiment [10] and in [12] was inactive. Further, the result in [13] was inactive. Moreover, the Potency is 61.1 µM (active) in experiment [11] and 13.7 µM (active) in [14].

On to `Oc1ccccc1Cl`, for which the Potency entry in [1], in experiment [3], in experiment [4], in [8], in [9] and in experiment [11] was “inactive” throughout. For the same compound, in [14], the Potency result is “inactive”. Besides, the compound was classed as inactive in [2], in experiment [5], in experiment [7], in experiment [10], in [12] and in [13].

On to `Cc1cc(Cl)ccc1O`, for which the Potency result in experiment [1], in [3], in experiment [4], in experiment [17], in experiment [8] and in experiment [9] was “inactive” each time. For the same compound, the Potency result in experiment [11] and in experiment [14] was “inactive” throughout. For the same compound, the compound was classed as inactive in [2], in experiment [5], in [16], in [7], in [10] and in [12]. Besides, the outcome in experiment [13] was inactive. Moreover, the Potency in experiment [6] is 2.65 µM (active).

On to `C#CC(C)(C)NC(=O)c1cc(Cl)cc(Cl)c1`, for which the Potency result in experiment [1], in experiment [3], in [4], in experiment [8], in [9] and in [11] was “inactive” in each case. Besides, the Potency result in [14] is “inactive”. Further, the call in experiment [2], in experiment [5], in experiment [7], in experiment [10], in [12] and in experiment [13] was inactive.

With `CN(C)N=O`, the Potency entry in experiment [1], in experiment [3], in experiment [4], in experiment [6], in experiment [17] and in experiment [8] was “inactive” each time. Besides, the Potency entry in experiment [9] and in experiment [14] was “inactive” in each case. The outcome in experiment [2], in experiment [5], in [16], in experiment [7], in experiment [12] and in experiment [13] was inactive.

On to `Clc1ccccc1Cl`, for which the outcome in experiment [15], in experiment [2], in experiment [5], in experiment [16], in experiment [7] and in experiment [10] was inactive. Moreover, the result in experiment [12] and in [13] was inactive. Besides, the Potency result in experiment [1], in experiment [3], in experiment [4], in [17], in experiment [8] and in experiment [9] was “inactive” in each case. The Potency result in experiment [11] and in [14] was “inactive” each time.

Regarding `CC(C)(Cl)Cl`, the Potency entry in experiment [1], in [3], in experiment [4], in [8], in [9] and in experiment [11] was “inactive” each time. Further, in [14], the Potency entry was “inactive”. Further, the call in experiment [2], in experiment [5], in experiment [7], in [10], in experiment [12] and in [13] was inactive.

As for `CC1OC(C)OC(C)O1` (stereo not drawn), the call in experiment [15], in experiment [2], in [5], in experiment [16], in experiment [7] and in experiment [12] was inactive. The compound was called inactive in experiment [13]. Moreover, the Potency result in experiment [1], in experiment [3], in experiment [4], in [6], in [17] and in [8] was “inactive” each time. Moreover, the Potency entry in [9] and in experiment [14] was “inactive” in each case.
